Among the test systems are HCT-15 colon; HT29 colon; SNB-75 CNS; SNB-19 CNS; PC-3 prostate; SK-MEL-5 melanoma; UACC-62 melanoma; LOX IMVI melanoma; SK-MEL-28 melanoma; SK-MEL-2 melanoma; EKVX NSCLC; SN12C renal; UO-31 renal; TK-10 renal; ACHN renal; CAKI-1 renal; A498 renal; CCRF-CEM leukemia; MOLT-4 leukemia.
What all share (test): NCI-60 one-dose screen, 48 h (100 = growth as untreated, 0 = no growth, -100 = all killed)
Holding throughout (conditions): 10 µM unless noted

Values joined by “and” are separate entries in the source; they are usually repeats but may differ in a detail not shown here. Equal values may be shown once. The panel holds about 83,000 compounds, 20% with a hit somewhere; the sample as a whole holds those more often.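 The test compound was applied at a single concentration to cells in 96-well plates for 48 hours, and percent growth was recorded.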 Active and inactive are the calls of the source. Rule for the calls: active = growth percent below 10; inactive = the rest.

Regarding `O=[N+]([O-])c1ccc(S(=O)Cc2ccccc2)c([N+](=O)[O-])c1` (centres undefined), the growth with HCT-15 colon is 6.6% (active) and -44.4% (active); with HT29 colon it was -67.6% (active) and -20.6% (active); in the test on SNB-75 CNS it was 105% (inactive) and 50% (inactive); in the test on SNB-19 CNS, 92.8% (inactive) and 97.7% (inactive); in the test with PC-3 prostate it was 93.9% (inactive) and 82.8% (inactive); in the test on SK-MEL-5 melanoma, 88% (inactive) and 75.9% (inactive). The growth in the test with UACC-62 melanoma is 54.6% (inactive) and 82.2% (inactive); with LOX IMVI melanoma, -75.4% (active) and -31.4% (active); in the test with SK-MEL-28 melanoma it was 89.4% (inactive) and 23% (inactive); in the test with SK-MEL-2 melanoma, 82.9% (inactive) and 87.7% (inactive); with EKVX NSCLC, 90.4% (inactive); in the test with SN12C renal, 62.5% (inactive) and 87.4% (inactive). Moreover, the growth is -24.9% (active) and -40.3% (active) in the test with UO-31 renal; 32.5% (inactive) and -27.2% (active) with TK-10 renal; -58.6% (active) and -91.6% (active) with ACHN renal; 35.8% (inactive) and -14.6% (active) in the test with CAKI-1 renal; 98% (inactive) and 85.1% (inactive) in the test with A498 renal; -15% (active) and 0.711% (active) in the test on CCRF-CEM leukemia. In addition, the growth in the test with MOLT-4 leukemia was 81.6% (inactive) and 1.31% (active).
With `O=C(Nc1ccc2ncsc2c1)c1csc(Nc2ccc3[nH]ncc3c2)n1`, the growth with HCT-15 colon is 26% (inactive); in the test with HT29 colon, 19.4% (inactive); with SNB-75 CNS it was 21.6% (inactive); in the test with SNB-19 CNS it was 41.2% (inactive); in the test on PC-3 prostate, 40.6% (inactive); with SK-MEL-5 melanoma, 9.43% (active). The growth in the test on UACC-62 melanoma is 22.7% (inactive); with LOX IMVI melanoma it was 45% (inactive); in the test on SK-MEL-28 melanoma it was 69.2% (inactive); in the test with SK-MEL-2 melanoma, 50.6% (inactive); in the test on EKVX NSCLC it was 58.6% (inactive); in the test on SN12C renal, 49.9% (inactive). For the same compound, the growth in the test with UO-31 renal was 50.3% (inactive); in the test on TK-10 renal, 55.2% (inactive); with ACHN renal, 50.5% (inactive); with CAKI-1 renal it was 30.3% (inactive); in the test on A498 renal, 36.8% (inactive); in the test with CCRF-CEM leukemia, 23% (inactive). For the same compound, the growth in the test on MOLT-4 leukemia is 49.8% (inactive).
For `Cc1c(CC(=O)OCCO)cc(-c2ccc(Cl)cc2)n1-c1ccccc1`, the growth is 94.4% (inactive) with HCT-15 colon; 101% (inactive) with HT29 colon; 65.9% (inactive) in the test with SNB-75 CNS; 95.3% (inactive) in the test on SNB-19 CNS; 101% (inactive) in the test with PC-3 prostate; 88.8% (inactive) with SK-MEL-5 melanoma. In addition, the growth with UACC-62 melanoma was 77.7% (inactive); with LOX IMVI melanoma it was 94% (inactive); with SK-MEL-28 melanoma, 109% (inactive); with SK-MEL-2 melanoma it was 103% (inactive); in the test with EKVX NSCLC, 95.5% (inactive); with SN12C renal it was 92.4% (inactive). Besides, the growth was 75.5% (inactive) with UO-31 renal; 115% (inactive) in the test on TK-10 renal; 87.6% (inactive) with CAKI-1 renal; 87.9% (inactive) in the test with A498 renal; 99% (inactive) in the test with CCRF-CEM leukemia; 91.4% (inactive) with MOLT-4 leukemia.
With `O=C1c2cc3c(cc2-c2c1c1ccc(Cl)cc1c(=O)n2CCCn1ccnc1)OCO3`, the growth in the test with HCT-15 colon was 7.3% (active); in the test with HT29 colon, -62.9% (active); in the test on SNB-75 CNS, 0.456% (active); with SNB-19 CNS, 17.3% (inactive); with PC-3 prostate it was 19.9% (inactive); in the test on SK-MEL-5 melanoma, -93% (active). Moreover, the growth was -57.7% (active) in the test on UACC-62 melanoma; -76.8% (active) in the test with LOX IMVI melanoma; 15.5% (inactive) in the test with SK-MEL-28 melanoma; 31.1% (inactive) with SK-MEL-2 melanoma; 42.4% (inactive) with EKVX NSCLC; 12.6% (inactive) in the test on SN12C renal. Moreover, the growth with UO-31 renal was -7.59% (active); with TK-10 renal it was 46.3% (inactive); in the test on ACHN renal, -19% (active); in the test on CAKI-1 renal it was 9.62% (active); in the test on A498 renal it was -12.9% (active); in the test on CCRF-CEM leukemia it was 3.44% (active). For the same compound, in the test with MOLT-4 leukemia, the growth was -28.2% (active).
In the case of `Nc1nc(Cl)nc2c1ncn2C1OC(CO)C(O)C1O` (centres undefined), the growth in the test with HCT-15 colon was 60.8% (inactive) and 68.4% (inactive); in the test on HT29 colon, 105% (inactive) and 87.7% (inactive); in the test with SNB-75 CNS it was 105% (inactive) and 91.5% (inactive); in the test on SNB-19 CNS it was 52% (inactive) and 53.5% (inactive); with PC-3 prostate it was 65.6% (inactive) and 67.5% (inactive); with SK-MEL-5 melanoma it was 67.6% (inactive) and 52.4% (inactive). Also, the growth in the test with UACC-62 melanoma was 90.1% (inactive) and 80.5% (inactive); in the test on LOX IMVI melanoma it was 88.7% (inactive) and 66.6% (inactive); in the test on SK-MEL-28 melanoma it was 64.6% (inactive) and 75.2% (inactive); with EKVX NSCLC it was 102% (inactive) and 110% (inactive); with SN12C renal it was 30.2% (inactive) and 28.3% (inactive); with UO-31 renal, 25.1% (inactive) and 13% (inactive). Further, the growth is 82.4% (inactive) and 87.6% (inactive) in the test on TK-10 renal; 65.9% (inactive) and 61.9% (inactive) in the test with ACHN renal; 25.9% (inactive) and 41% (inactive) in the test on CAKI-1 renal; 96.6% (inactive) in the test with A498 renal; 0.283% (active) and -17% (active) in the test with CCRF-CEM leukemia; 2.75% (active) and 3.08% (active) in the test with MOLT-4 leukemia.
On to `CCOC(=O)C(=CCC(C)C)C(=O)OCC`, for which the growth is 100% (inactive) with HCT-15 colon; 104% (inactive) in the test on HT29 colon; 93.1% (inactive) in the test with SNB-75 CNS; 98.7% (inactive) in the test on SNB-19 CNS; 103% (inactive) in the test with SK-MEL-5 melanoma; 93% (inactive) in the test on UACC-62 melanoma. Moreover, the growth in the test with LOX IMVI melanoma is 93.3% (inactive); with SK-MEL-28 melanoma, 107% (inactive); in the test on SK-MEL-2 melanoma, 113% (inactive); with SN12C renal, 90.5% (inactive); in the test with UO-31 renal it was 78.5% (inactive); with TK-10 renal, 121% (inactive). In addition, the growth with ACHN renal was 103% (inactive); with CAKI-1 renal, 99.4% (inactive); with A498 renal, 76.2% (inactive); in the test on CCRF-CEM leukemia, 108% (inactive); in the test on MOLT-4 leukemia it was 98.1% (inactive).
On to `C/C=C(/C)C(=O)O[C@@H]1CC(C)(C)CC2C34OC(=O)[C@@]21CC[C@@]3(C)[C@]1(C)CCC2C(C)(C)C(=O)CC[C@]2(C)C1C[C@@H]4Cl` (some centres undefined), for which the growth in the test on HCT-15 colon was 99.3% (inactive); with HT29 colon, 98% (inactive); with SNB-75 CNS, 76% (inactive); in the test on SNB-19 CNS, 92% (inactive); in the test with PC-3 prostate, 80.4% (inactive); in the test on SK-MEL-5 melanoma, 98.4% (inactive). In addition, the growth is 85.3% (inactive) in the test with UACC-62 melanoma; 94.1% (inactive) in the test on LOX IMVI melanoma; 102% (inactive) in the test on SK-MEL-28 melanoma; 103% (inactive) in the test on SK-MEL-2 melanoma; 92% (inactive) with EKVX NSCLC; 102% (inactive) with SN12C renal. The growth with UO-31 renal was 84.2% (inactive); with TK-10 renal, 87.2% (inactive); in the test on ACHN renal it was 102% (inactive); in the test with CAKI-1 renal, 79.9% (inactive); in the test on A498 renal, 89.7% (inactive); in the test on CCRF-CEM leukemia it was 98.1% (inactive). Also, in the test with MOLT-4 leukemia, the growth is 99.6% (inactive).

(Values after PubChem BioAssay (NCI).)
